AF4-AF9 inh – inhibitors of human MLL-AF4/AF9 interaction | AID 651704 | inhibition, % at 10 µM | P42568 | AlphaScreen, biotin-AF4 peptide binding to FLAG-AF9 | 0.47% of 350,000 active;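 active means every replicate reaching a set inhibition limit, whatever the replicate mean, cut at about 25% in these data; inconclusive means mean inhibition reaches that limit but some replicates miss it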;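 further: 0% = plate neutral control median and 100% = total signal loss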
RAD54 branch – RAD54 (human) branch migration inhibition; Q92698; inhibition, % at 10.4 µM; 0.14% of 360,000 active; RAD54 Holliday junction branch migration, FAM/BHQ fluorescence;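 active means mean normalized replicate activity at least 40 and at least half of replicates scoring 40 or more; inconclusive means only one of the two criteria met; inactive means mean below 40 and under half of replicates reaching 40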;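 further: 0% = median of neutral control wells and 100% = median of positive control wells; inhibitors cause a drop in the FAM fluorescence signal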
Target sequence (Q92698 whole entry, looked up): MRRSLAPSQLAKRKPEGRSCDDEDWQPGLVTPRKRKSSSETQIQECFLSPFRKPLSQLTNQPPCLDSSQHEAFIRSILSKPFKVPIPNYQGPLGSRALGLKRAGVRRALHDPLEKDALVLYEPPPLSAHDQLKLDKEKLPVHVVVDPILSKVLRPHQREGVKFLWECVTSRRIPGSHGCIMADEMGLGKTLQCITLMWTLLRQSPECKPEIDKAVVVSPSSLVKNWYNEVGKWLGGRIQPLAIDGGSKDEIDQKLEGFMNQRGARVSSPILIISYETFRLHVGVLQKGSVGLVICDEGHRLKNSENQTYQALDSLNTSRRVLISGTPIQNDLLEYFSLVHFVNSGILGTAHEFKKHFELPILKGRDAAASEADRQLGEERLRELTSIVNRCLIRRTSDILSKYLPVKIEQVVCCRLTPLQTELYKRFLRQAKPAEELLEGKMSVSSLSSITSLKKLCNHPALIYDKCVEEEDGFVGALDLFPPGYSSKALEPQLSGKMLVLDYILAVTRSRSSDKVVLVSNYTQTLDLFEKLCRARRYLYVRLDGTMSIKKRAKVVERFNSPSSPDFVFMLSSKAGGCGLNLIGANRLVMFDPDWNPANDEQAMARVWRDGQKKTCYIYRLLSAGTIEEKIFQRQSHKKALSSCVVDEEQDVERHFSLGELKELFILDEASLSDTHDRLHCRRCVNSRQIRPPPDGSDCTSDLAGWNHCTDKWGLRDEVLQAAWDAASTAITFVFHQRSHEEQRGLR
DENV2 CPE rescue – inhibitors of DENV2 cytopathic effect. DENV2-infected cells, cytopathic effect rescue, plate reader. 1.7% of 350,000 active. AID 651640. CPE inhibition, % at 9.99 µM; in the data active means CPE inhibition above about 20%, passing the limit was not always enough; inconclusive means no clear call, values can overlap the other calls; tested in BHK-21 cells;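 further: 0% = median of neutral control wells and 100% = median of positive control wells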
dFosB activator – enhances mouse delta FosB homodimer DNA binding; purified delta FosB, TAMRA-CDK5 oligo fluorescence polarization; percent of positive-control signal above neutral wells; P13346; AID 493131; activation, % at 25 µM; 0.99% of 340,000 active;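 active means mean activation above about 17%, with every replicate also reaching it, limit read from the data, passing the limit was not always enough; inconclusive means only one of the two conditions met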
RAD52 inh – inhibitors of human RAD52 DNA annealing; recombinant RAD52 DNA annealing, FRET fluorescence; inhibition, % at 18.7 µM; 0.46% of 360,000 active;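 active means every replicate showing at least 50% inhibition; inconclusive means mean inhibition at least 50% but not in every replicate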
GSIS activator – GLuc luminescence reporter in INS-1E cells, primary screen for activators of glucose-dependent secretion of insulin; INS-1E GLuc reporter insulin secretion, 2-3 h; activation, % at 16.6 µM; 0.61% of 370,000 active; AID 743287;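 active means lowest replicate activation of at least 40%, so every replicate reaches that level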;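 further: 0% = median of neutral control wells and 100% = median of IBMX positive control wells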
An asterisk follows results filed as active; ? = inconclusive; . = no result given; ! = not active in a repeat. Sampled rows, rich in hits. Any-hit rate of the full collection: about 3.1%.

SMILES	AF4-AF9 inh	RAD54 branch	DENV2 CPE rescue	dFosB activator	RAD52 inh	GSIS activator
COc1ccc(CCN(C)C(=O)COc2cccc(-n3cnnn3)c2)cc1OC	-1	2	-2	-2	10	83*
CC(=O)N1[C@H](CO)[C@H](c2ccccc2)C12CN(C(=O)CN1CCOCC1)C2	-2	.	83*	.	6	12
CCCn1nc(C(=O)NC2CC2)c2ccccc2c1=O	0	-8	-4	-3	-2	52*
O=C(Nc1ccccc1F)N1CC(=O)N2[C@@H](CO)[C@@H](c3ccc(-c4ccc(F)cc4)cc3)[C@@H]2C1	.	.	.	.	.	-16
O=C(Cc1cccnc1)N[C@H]1CC[C@@H](CCNS(=O)(=O)c2ccccc2Cl)O[C@@H]1CO	.	.	.	.	.	8
Cc1cc2nc(-c3cccc(Cl)c3)c(CC3CCCCC3)n2c(C)c1Br	-5	.	98*	.	-14	14
CC(C)(C)OC(=O)C(Cc1ccc(OC(C)(C)C)cc1)NC(=O)CNC(=O)OCc1ccccc1 (stereo not drawn)	-4	.	77*	-7	-3	-15
O=C(NCc1ccncc1)[C@@H]1[C@@H](CO)[C@@H]2Cn3c(ccc(-c4cccnc4)c3=O)[C@@H]2N1C(=O)C1CC1	-18	-17	-5	.	8	7
CCC(=O)N1CC2(CN(Cc3ccc(F)cc3)C2)c2c(n(C)c3cc(OC)ccc23)[C@H]1CO	5	.	20	.	17	-6
C[C@H]1CCCCO[C@H](CN(C)C(=O)c2ccccc2)[C@@H](C)CN([C@@H](C)CO)C(=O)c2cc(NC(=O)Nc3ccc(F)cc3)ccc2O1	-6	-6	28*	.	2	-5
S=C1NC2(CCCC2)Nc2ccccc21	2	2	2	-2	-19	3
O=[N+]([O-])c1cccc(NC(=S)N2CCc3ccccc32)c1	5	10	70*	-1	-25	10
COc1ccc(OC)c(N(CC(=O)NC2CCCCCC2)S(=O)(=O)c2ccc(C)cc2)c1	0	-6	0	-8	-31	2
O=S(=O)(c1ccccc1)N1C[C@@H]2N[C@H](C1)C2c1ccc(-c2ccc(F)cc2)cc1 (stereo partly drawn)	-6	.	6	.	66*!	5
COc1ccc(S(=O)(=O)Nc2ccc3c(c2)CC(=O)N([C@H](C)CO)C[C@@H](C)[C@@H](CN(C)Cc2ccc4c(c2)OCO4)O3)cc1	0	-4	1	.	-10	-10
Cc1c(C(N)=O)sc(N)c1C(=O)OC(C)C	.	-6	.	-6	.	.
CCOc1ccc(NC(=O)Cn2nnc3c(cnn3-c3ccc(F)cc3)c2=O)cc1	1	.	1	0	-21	-9
Cc1ccc(S(=O)(=O)Nc2ccc3c(c2)CC(=O)N([C@@H](C)CO)C[C@H](C)[C@H](CN(C)Cc2ccc(Oc4ccccc4)cc2)O3)cc1	-10	0	69*	.	5	10
C[C@@H]1CN([C@@H](C)CO)C(=O)c2cc(NC(=O)Nc3cccc4ccccc34)ccc2O[C@H]1CN(C)CC1CCCCC1	13	9	34*	.	24	-23
C[C@@H]1CCCCO[C@@H](CN(C)Cc2ccncc2)[C@@H](C)CN([C@@H](C)CO)C(=O)c2cc(NC(=O)Cc3ccccc3)ccc2O1	.	.	.	.	.	-11
COc1ccc(NC(=O)N2CC(=O)N3[C@H](C2)[C@@H](c2ccc(C4=CCCC4)cc2)[C@@H]3CO)cc1	5	.	-11	.	-11	-9
C[C@@H](O)C#Cc1cnc2c(c1)C(=O)N([C@@H](C)CO)C[C@H](C)[C@@H](CN(C)C(=O)c1ccccc1F)O2	-1	-4	0	.	-1	3
CCOC(=O)CCCCC(=O)c1[nH]c(=O)[nH]c1CN1CCOCC1	85*	7	5	-6	-12	6
Cc1ccc(-c2ccc(C3[C@@H]4CN(S(=O)(=O)c5ccc(C)cc5)C[C@H]3N4)cc2)cc1 (stereo partly drawn)	-2	.	-20	.	74*	71
C/C=C/c1cnc2c(c1)C(=O)N([C@H](C)CO)C[C@@H](C)[C@@H](CN(C)C(=O)Nc1ccccc1F)O2	-4	.	30*	.	-3	2
SMILES	AF4-AF9 inh	RAD54 branch	DENV2 CPE rescue	dFosB activator	RAD52 inh	GSIS activator
CCC(=O)Nc1ccc2c(c1)C(=O)N(C)C[C@@H](OC)[C@H](C)CN(Cc1ccc(-c3ccccn3)cc1)[C@H](C)CO2	4	0	-1	.	11	-14
CCCCOC(=O)c1cc(=O)[nH]c2ccccc12	0	.	-12	-3	-11	58*
COc1ccc(NC(=O)N(C)C[C@@H]2OCCCC[C@@H](C)Oc3ccc(NC(=O)c4ccncc4)cc3C(=O)N([C@@H](C)CO)C[C@H]2C)cc1	.	-8	41*	.	.	1
COc1ccccc1CNC(=O)C[C@H]1C[C@@H]2c3cc(NS(=O)(=O)c4ccc(F)cc4)ccc3O[C@@H]2[C@@H](CO)O1	-1	12	-2	.	-9	-23
COCC(=O)Nc1ccc2c(c1)C(=O)N(C)[C@H]1CC[C@H](CC(=O)NCc3ccccc3F)O[C@H]1CO2	-9	1	-7	.	14	6
COc1ccc(S(=O)(=O)N2CC3(CN(Cc4ccncc4)[C@@H](CO)c4[nH]c5cc(OC)ccc5c43)C2)cc1	.	.	.	.	.	15
COCC(=O)N1C[C@H]2[C@@H](c3ccccc31)[C@@H](CO)N2C(=O)C1CC1	-1	-10	0	.	-12	-1
CC(C)NC(=O)OC[C@H]1O[C@H](C#Cc2ccc(C(C)(C)C)cc2)C=C[C@H]1O	5	.	2	.	-10	64*
CC(C)(C)OC(=O)N1CCC(NC(=O)c2nc[nH]c2C(=O)NCc2ccccc2)CC1	1	1	34*	0	-17	-32
Cc1ccc(CN(C)C[C@H]2OCc3cn(nn3)CCCC(=O)N([C@@H](C)CO)C[C@@H]2C)cc1	-1	2	-1	.	6	11
Cc1cccc(NC(=O)Nc2ccccn2)c1C	-17	-8	0	-1	0	5
O=c1cc(-c2cccnc2)oc2c1ccc1ccccc12	-1	60*	-7	.	9	5
C[C@H](CO)N1C[C@H](C)[C@@H](CN(C)Cc2ccncc2)Oc2ccc(NS(=O)(=O)c3ccccc3)cc2CC1=O	5	-5	9	.	-6	9
C[C@H]1CCCCO[C@H](CN(C)S(=O)(=O)c2cccs2)[C@@H](C)CN([C@@H](C)CO)C(=O)c2cc(NC(=O)c3ccccc3)ccc2O1	.	-10	36*	.	.	-10

Screening data: PubChem, Broad Institute
